Reference: PubChem BioAssay AID817 (Emory University Molecular Libraries Screening Center, 2007)
Out of some 140,000 compounds screened, about 300 (0.21%) were called active.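 How the source made its calls: active means z-score above 3 at both the 24 hr and the 30 hr optical density reads; inactive means the rest, inconclusive results apart.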 The full list was thinned out, with actives kept by preference.

Assay: growth rescue of sdo1-depleted yeast, primary screen, S. cerevisiae, bone marrow failure model (AID 817);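 further: z-score against mean and SD of all compound wells on the same plate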
Conditions: S. cerevisiae sdo1-depleted JHY4D growth rescue, at 10 µM, stronger effect = higher value, pdr5 snq2 efflux-pump mutant strain
[1] = OD600, measured here: growth rescue at 24 h

Row | SMILES | z-score (OD600 30 h) | z-score [1]
1 | O=C(CN1CCN(S(=O)(=O)c2ccc(Br)cc2)CC1)Nc1ccccc1C(=O)c1ccccc1 | -0.96 (inactive) | -0.1
2 | O=C(NC(=S)N1CCN(Cc2ccccc2)CC1)c1ccccc1 | 0.36 (inactive) | 0.18
3 | COc1ccc(C(=O)NC2(C(F)(F)F)NC(=O)N(CCCc3ccccc3)C2=O)c(OC)c1OC (stereo not drawn) | -0.49 (inactive) | 0.17
4 | Cc1cc(-c2csc(N)n2)c(C)n1-c1ccccc1 | 0.37 (inactive) | 0.28
5 | COc1ccc(C(=O)CSc2nnc(NC(=O)C3CC(=O)N(c4cccc(OC)c4)C3)s2)cc1 (stereo not drawn) | -0.16 (inactive) | 0.63
6 | Cc1ccc(C)c(OCC(=O)N2CCN(C(=O)c3ccco3)CC2)c1 | 2.17 (inactive) | 2
7 | CCCn1c(=O)c2c(C(F)(F)F)cc(-c3cccs3)nc2n(CCC)c1=O | 1.32 (inactive) | 2.13
8 | C=CCOc1c(Br)cc(/C=N\n2nnnc2N)cc1OC | 0.16 (inactive) | 0.27
9 | Cc1ccc2[nH]c(C(=O)O)c(NC(=O)c3ccccc3[N+](=O)[O-])c2c1 | 1.28 (inactive) | 1.83
10 | S=C(NCCc1ccccc1)NCc1ccccc1Cl | -1.82 (inactive) | -1.22
11 | CC(=O)Nc1ccc(S(=O)(=O)NC2(C(F)(F)F)C(=O)Nc3c2c(=O)[nH]c(=O)n3Cc2ccccc2)cc1 (stereo not drawn) | 0.9 (inactive) | -0.08
12 | Cc1ccc(S/C(=N\S(=O)(=O)c2ccc(Cl)cc2)c2ccccc2)cc1 | -0.79 (inactive) | -1.13
13 | Cc1ccc(Sc2ccncc2S(N)(=O)=O)cc1 | 1.59 (inactive) | 0.76
14 | N#C/C(=C\C1=C(N2CCOCC2)C(=C\c2ccccc2)/CC1)C(=O)Nc1ccccc1F | 0.41 (inactive) | 2.72
15 | O=C(COC(=O)/C=C/c1nc2ccccc2s1)Nc1ccccc1Oc1ccccc1 | -0.21 (inactive) | 0.04
16 | COC(=O)c1cc(C(=O)N(Cc2ccccc2)c2ccccn2)cc([N+](=O)[O-])c1 | -0.07 (inactive) | -0.08
17 | CCC1CCCCN1C(=S)Nc1ccc(C(C)=O)cc1 (stereo not drawn) | -0.29 (inactive) | -0.44
18 | CCc1nnc(NC(=O)[C@@H](NC(=O)c2cccc(C)c2)C(C)C)s1 | 0.02 (inactive) | -0.75
19 | CN(C)c1ccc(Nc2c3c4c(cccc4n(C)c2=O)C(=O)c2ccccc2-3)cc1 | 12.3 (active) | 10.3
20 | Cn1cccc1/C=C1\SC(=S)N(NC(=O)c2ccc(Cl)cc2)C1=O | -1.05 (inactive) | -0.65
21 | Cc1ccc(C(C)C)cc1OCCN1CCCC1 | -1.51 (inactive) | -0.59
22 | CCC(C)C(=O)Nc1cc([N+](=O)[O-])ccc1Cl (stereo not drawn) | 0.25 (inactive) | -0.26
23 | CCCCNC(=O)CSc1nc2ccc(NC(=O)CSc3nnc(N)s3)cc2s1 | 0.08 (inactive) | -0.52
24 | Cc1ccc(N=C2NC(=O)c3cccc([N+](=O)[O-])c32)cc1 | 0.32 (inactive) | 0.33
25 | C=CCn1c(SCc2ccc(Cl)c(Cl)c2)nnc1C(CO)NC(=O)c1ccc(OC)cc1 (stereo not drawn) | 0.22 (inactive) | -0.41

Row | SMILES | z-score (OD600 30 h) | z-score [1]
26 | Cc1cccc(N=C2NN=C(c3c[nH]c4ccccc34)CS2)c1 | -1 (inactive) | -0.78
27 | Cc1cc(Cl)ccc1OCCCC(=O)NCc1ccncc1 | -0.45 (inactive) | -0.98
28 | COc1ccc(COC(=O)N/N=C(\C)CC(=O)Nc2ccc(Cl)cc2)cc1 | -0.6 (inactive) | -0.79
29 | O=C(COC(=O)/C=C/c1cccc(Cl)c1)NCCc1ccccc1 | 3.39 (active) | 3.67
30 | Cc1sc2nc(CC(N)=O)[nH]c(=O)c2c1-c1ccccc1 | 0.91 (inactive) | 0.6
31 | O=C(Nc1ccccc1Cl)c1ccccc1S(=O)(=O)c1ccccc1[N+](=O)[O-] | 0.14 (inactive) | 0.15
32 | CCN(CC)c1ccc(C(=O)N/N=C(\C)c2cccc(OC)c2)cc1 | 0.86 (inactive) | 0.18
33 | COc1ccc(C(C[N+](=O)[O-])n2nc(C)cc2C)cc1 (stereo not drawn) | -2.03 (inactive) | -0.33
34 | Cc1c(C(=O)NCCN2C(=O)S/C(=C\c3cccs3)C2=O)cccc1[N+](=O)[O-] | -0.51 (inactive) | -0.6
35 | O=C(/C=C/c1ccc(F)cc1)Nc1cccc(S(=O)(=O)Nc2cccc(C(F)(F)F)c2)c1 | -0.39 (inactive) | -0.2
36 | Cc1nc(CC(=O)NNS(=O)(=O)c2ccc(F)c(Cl)c2)cs1 | -0.8 (inactive) | -1.4
37 | COc1cc(OC)c(-n2cc(-c3ccc(Cl)cc3)[nH]c2=O)cc1Cl | 0.21 (inactive) | 1.29
38 | COc1ccc(OC(C)C(=O)NCCc2nc3ccccc3[nH]2)cc1 (stereo not drawn) | 0.82 (inactive) | -0.04
39 | COc1ccc(/C(C)=N/NC(=O)CCC(=O)Nc2ccc(Cl)cc2Cl)c(OC)c1 | 5.63 (active) | 5.64
40 | Cc1sc2ncnc(Sc3nc4ccccc4s3)c2c1C | 0.02 (inactive) | -0.34
41 | Cc1ccc(C(=O)c2ccc(N3CCN(C)CC3)c([N+](=O)[O-])c2)cc1 | 1.82 (inactive) | 1.21
42 | CC(=O)COc1ccc2c(-c3ccccc3)cc(=O)oc2c1 | -0.11 (inactive) | -0.39
43 | O=C(NC(=S)NC1CCSC1=O)c1ccccc1F (stereo not drawn) | 1.34 (inactive) | 0.37
44 | CC1(C)C=C2[C@H]3CC[C@@H]4[C@@]5(C)CCC(=O)C(C)(C)[C@@H]5CC[C@@]4(C)[C@]3(C)CC[C@@]2(C(=O)O)CC1 | -0.02 (inactive) | -0.53
45 | NS(=O)(=O)c1cc(C(=O)NCCOc2ccccc2)c(Cl)cc1Cl | -0.22 (inactive) | -0.02
46 | CC(=O)N1CCN(CC(=O)Nc2ccc(SC(F)F)cc2)CC1 | 1.61 (inactive) | 1.79
47 | COc1ccc(C2Nc3ccccc3C(=O)N2c2ccc(Cl)cc2)cc1Cn1cc([N+](=O)[O-])cn1 (stereo not drawn) | -0.41 (inactive) | -0.21
48 | CCOC(=O)C1CCN(C(=O)c2ccccc2N(C)S(=O)(=O)c2ccccc2)CC1 | 0.01 (inactive) | -0.21
49 | CCOC(=O)c1c(/N=C/C2C(=O)CC(C)(C)CC2=O)sc(C)c1C | 0.94 (inactive) | 1.36
